CHX counter: affects cycloheximide protein synthesis inhibition readout, counter-screen; 300,000 compounds, 12% hits; cell reporter, cycloheximide protein synthesis inhibition counterscreen; max response, %; AID 2314; in the data active = max response mostly above about 13%, no sharp cut-off; inactive = mostly below about 14%; note: read at 38.3 µM for the half of the compounds with a filed dose
NS1 inh: inhibitors of influenza NS1 protein function; Potency, µM (top dose mostly 46.1 µM); AID 2326; 270,000 compounds, 0.4% hits; note: actives are rising curves; nearly all actives have a fitted effect of over 50% in size
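S. cerevisiae expressing influenza A NS1, grown in glucose, washed, then diluted 1:100 into pH 6.0 -URA galactose medium with 23 nl compound. Growth recovery read as OD600; NS1-free strain serves as control.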
Shiga toxin inh: blocks Shiga toxin action in Vero cells; Vero cells, Shiga toxin protein synthesis inhibition reporter; inhibition, % at 38.7 µM; 290,000 compounds, 9.2% hits; in the data active = inhibition mostly above about 28%, no sharp cut-off; inactive = mostly below about 43%
Pf growth 48h: inhibits P. falciparum growth in the first generation, 48 h | Potency, µM (doses to about 28.7 µM), actives largely listed as inhibitors | AID 504832 | P. falciparum luciferase growth in erythrocytes, 48 h | 310,000 compounds, 5.9% hits; active = well fitted inhibition curve with a large enough effect; inconclusive = small, poorly fitted or top-dose-only effect, or another doubt; inactive = no such curve, though single readings can be large or run the other way
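Erythrocytes infected with P. falciparum carrying an integrated firefly luciferase reporter (2% hematocrit, 0.1% parasitemia final) were exposed to compounds in RPMI 1640 with 0.5% Albumax at 37 C, 5% CO2. Growth inhibition was scored as reduced luminescence.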
Pf growth 96h: P. falciparum growth inhibition at 96 hours; P. falciparum luciferase reporter growth, 96 h; Potency, µM (series often up to 28.7 µM), most hits filed as inhibitors; 320,000 compounds, 6.9% hits; active = well fitted inhibition curve with a large enough effect; inconclusive = small, poorly fitted or top-dose-only effect, or another doubt; inactive = no such curve, though single readings can be large or run the other way
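Two-generation exposure (96 h) targets delayed-death phenotype. Reporter parasites carrying integrated firefly luciferase, in red cells at 2% hematocrit and 0.05% parasitemia final, kept at 37 C, 5% CO2; luminescence loss indicates inhibition.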
SARS PLP yeast: blocks SARS-CoV papain-like protease in a yeast assay; AID 485353; S. cerevisiae expressing SARS-CoV PLpro, growth rescue; Potency, µM (titrated, usually from 32.9 µM), most hits filed as activators; 330,000 compounds, 0.19% hits; note: nearly all actives have a fitted effect of over 55% in size
Of the large screens only hits and unclear results are named; the others gave an inactive call. Only some compounds are listed: those with a hit (about 21% of all), similar ones and a draw of the others. Unless noted, calls come from the whole dose curve.

CCOc1ccccc1NC(=O)Nc1ccc(Br)cn1	none
O=C(COC(=O)C12CC3CC(CC(O)(C3)C1)C2)Nc1ccccc1OC(F)F	SARS PLP yeast inconclusive
CCOC(=O)c1[nH]c2ccc(OC)cc2c1NC(=S)N1CCN(c2ccc(F)cc2)CC1	Pf growth 96h inconclusive
CC(=O)Nc1ccc(S(=O)(=O)NCCc2ccc(F)cc2)cc1	Pf growth 96h inconclusive
O=C(COc1ccccc1)NCC(c1ccco1)N1CCN(c2ccccc2)CC1 (stereo not drawn)	none (no result: CHX counter, NS1 inh, Shiga toxin inh)
O=C(CSc1nnc(NC(=O)c2ccc(F)cc2)s1)NCc1ccco1	CHX counter 28.8, Shiga toxin inh 44.9
Cc1ccc(S(=O)(=O)N2CCN(C(=O)c3cc4c(C)nn(-c5ccccc5)c4s3)CC2)cc1	Pf growth 96h inconclusive (no result: Pf growth 48h)
CCCCCC(=O)N(O)C1CC(=O)N(c2ccccc2)C1=O (stereo not drawn)	Pf growth 48h 10µM, Pf growth 96h inconclusive
Cc1ccc(NC(=O)O/N=C/c2ccc(Br)cc2)cc1	CHX counter 11
N#Cc1ccc(COC(=O)CSc2nnc(C3CCCCC3)n2N)cc1	none
O=C(Nc1ccc(Cl)cc1)C1C2CCCCC21 (stereo not drawn)	CHX counter 48, Shiga toxin inh 67 (no result: SARS PLP yeast)
CSc1ccc(S(=O)(=O)N2CCC(C(=O)Nc3ccccc3C(F)(F)F)CC2)cc1	Pf growth 96h inconclusive
COc1ccc(S(=O)(=O)NCc2ccc3c(c2)OCO3)cc1OC	Pf growth 96h 1.2µM
O/N=C(/CCc1ccccc1)c1ccc2c(c1)OCCO2	CHX counter 37.5, Shiga toxin inh 75.2
COc1ccc2nc(NC3=NCCC3)sc2c1	CHX counter 53.2, Shiga toxin inh 153.3 (no result: Pf growth 96h)
O=C1CCC/C1=C/Nc1ccc2c(c1)OCO2	CHX counter 42.2, Shiga toxin inh 94.8, Pf growth 48h inconclusive
O=C(c1coc2ccc(O)cc12)C1CC1	CHX counter 25, Shiga toxin inh 58, Pf growth 96h 8.3µM
c1ccc2c(c1)SCc1c-2[nH]c2ccccc12	CHX counter 15, Shiga toxin inh 47 (no result: NS1 inh, Pf growth 48h, Pf growth 96h, SARS PLP yeast)
CCNC(=O)N1c2ccc(OC)cc2C(C)=CC1(C)C	SARS PLP yeast inconclusive
COc1ccc(/C=N/NC(=O)c2ccc3nc[nH]c3c2)c(OC)c1OC	none
Cc1cc(C)c(C)c(OCCCCN(C)Cc2ccccc2)c1	Pf growth 48h inconclusive, Pf growth 96h 13.1µM (no result: Shiga toxin inh)
CNS(=O)(=O)c1cccc(C(=O)OCC(=O)NCc2ccccc2)c1	none (no result: Pf growth 48h)
CCOC(=O)c1sc(NC(=O)c2sccc2C)cc1C	CHX counter 63, Shiga toxin inh 70 (no result: Pf growth 48h)
Cc1cccc(NC(=O)c2cnc3sccn3c2=O)c1C	CHX counter 24, Shiga toxin inh 66
COc1ccc(CNC(=O)COc2ccc(S(=O)(=O)N3CCCCC3)cc2Cl)cc1	Pf growth 48h 13.1µM
Cc1cc(=O)oc2cc(OCC(=O)Nc3ccccc3C(N)=O)c(Cl)cc12	none
Cc1ccccc1CN1C(=O)c2ccccc2S(=O)c2ccc(C(=O)NCCCN3CCOCC3)cc21 (stereo not drawn)	Pf growth 48h inconclusive, Pf growth 96h 1.5µM
Cc1ccc(CSc2nn3c(=O)c(C)nnc3s2)cc1	Pf growth 48h 8.3µM, Pf growth 96h inconclusive
CNC(=S)N1C2CCC1CC(NC(=O)NC13CC4CC(CC(C4)C1)C3)C2 (stereo not drawn)	Pf growth 48h 12µM, Pf growth 96h inconclusive, SARS PLP yeast inconclusive
COc1ccc(-c2cc(C(=O)OCC(=O)c3c(N)n(C)c(=O)n(C)c3=O)c3ccccc3n2)cc1	none (no result: NS1 inh)
N#C/C(=C/Nc1ccccc1F)S(=O)(=O)c1ccc(Cl)cc1	none
Cc1cccc(NC(=O)CSc2nc(=O)n(CCN3CCOCC3)c3c2CCCC3)c1C	none (no result: CHX counter, NS1 inh, Shiga toxin inh, SARS PLP yeast)
Cc1ccccc1-c1nn(-c2ccc(F)cc2F)cc1CNCCCN(C)C	Pf growth 48h 2.62µM, Pf growth 96h inconclusive
Fc1ccc(/C=C/c2nnc(-c3cccs3)o2)cc1	CHX counter 31, Shiga toxin inh 75
Cc1c(C(=O)Nc2ccc(Cl)cc2)c2ccccn2c1CCc1ccncc1	CHX counter 27.6, Shiga toxin inh 38.9, Pf growth 48h inconclusive, Pf growth 96h 9.28µM
